High-throughput results deposited in PubChem BioAssay by National Center for Advancing Translational Sciences (NCATS).
Shown are actives, neighbours in structure and some others; about 7.5% of the full set was active somewhere.
NPC1 promoter act: qHTS Assay for NPC1 Promoter Activators; Huh7 NPC1 promoter luciferase reporter, 24 h; Potency, µM (series often up to 9.22 µM), most hits filed as activators; actives 2.4% (n = 320,000); AID 485313, 2010; also: nearly all actives have a fitted effect of over 60% in size
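Stable NPC1-promoter luciferase Huh7 line; cpd (DMSO) 24 h, 37 °C, 5% CO2; Amplite luciferase reagent 10 min RT; luminescence readout. qHTS format.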
FLuc counter: qHTS profiling assay for firefly luciferase inhibitor/activator using purifed enzyme and Km concentrations of substrates (counterscreen for miR-21 project) | actives 6.9% (n = 360,000) | Potency, µM (titrated, usually from 57.5 µM), hits mostly inhibitors | Luciferin 4-monooxygenase (Photinus pyralis), P08659 | purified FLuc, Km substrates, luminescence inhibition; also: nearly all actives have a fitted effect of over 55% in size
Target sequence (P08659 whole entry, looked up): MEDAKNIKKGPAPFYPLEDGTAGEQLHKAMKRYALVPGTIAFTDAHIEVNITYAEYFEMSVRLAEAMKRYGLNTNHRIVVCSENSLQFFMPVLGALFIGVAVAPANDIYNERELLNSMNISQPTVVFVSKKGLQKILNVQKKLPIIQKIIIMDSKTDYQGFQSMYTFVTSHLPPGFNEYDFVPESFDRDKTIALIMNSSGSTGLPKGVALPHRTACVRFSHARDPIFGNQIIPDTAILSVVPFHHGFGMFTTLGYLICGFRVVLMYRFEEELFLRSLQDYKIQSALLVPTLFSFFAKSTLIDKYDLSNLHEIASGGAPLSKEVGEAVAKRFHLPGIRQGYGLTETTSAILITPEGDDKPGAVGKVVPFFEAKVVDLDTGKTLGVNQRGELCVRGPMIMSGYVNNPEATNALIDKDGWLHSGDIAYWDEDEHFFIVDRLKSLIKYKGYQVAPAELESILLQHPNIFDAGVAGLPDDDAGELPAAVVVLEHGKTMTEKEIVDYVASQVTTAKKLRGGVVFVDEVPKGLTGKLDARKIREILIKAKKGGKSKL
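Purified P. pyralis luciferase (10nM final) with 10uM D-luciferin and 10uM ATP (Km levels) in 50mM Tris acetate pH 7.5, 10mM Mg acetate, 0.01% Tween-20, 0.05% BSA; qHTS 6-point titration, ~60 µM downward; luminescence read.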
ELG1 genotoxic: qHTS screen for small molecules that induce genotoxicity in human embryonic kidney (HEK293T) cells expressing luciferase-tagged ELG1; actives 1.3% (n = 330,000); HEK293T ELG1-luciferase reporter, luminescence, 16 h; AID 504466, 2011; Potency, µM (doses to about 46 µM), usual class: activators; also: nearly all actives have a fitted effect of over 60% in size
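Quantitative HTS format in 1536-well plates. HEK293T ELG1-luciferase reporter cells receive test compound and are incubated 16 hr at 37 °C, 5% CO2; ONE-Glo added, 30 min room temperature, then luminescence read.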
Rab9 prom act: qHTS Assay for Rab9 Promoter Activators | Potency, µM (titrated, usually from 9.22 µM), usual class: activators | AID 485297, 2010 | actives 2.8% (n = 320,000) | Huh7 Rab9 promoter-luciferase reporter, luminescence, 24 h; also: nearly all actives have a fitted effect of over 60% in size
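Stable Rab9-luc Huh7, 1500 cells/well, 2 h settle; cmpd in DMSO, 24 h, 37 °C/5% CO2; luciferase reagent 10 min RT; luminescence.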
SMN2 splice enh: qHTS Assay for Enhancers of SMN2 Splice Variant Expression | HEK293 SMN2-luciferase splicing reporter, luminescence, 30-36 h | actives 2.8% (n = 210,000) | Potency, µM (top dose mostly 46.1 µM), most hits filed as activators; also: nearly all actives have a fitted effect of over 55% in size
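HEK293 cells carry an SMN2 minigene-luciferase reporter in which exon 7 inclusion puts luciferase in frame. Cells were seeded at 2000 cells/well, attached for 10-12 hours, then exposed to compounds for 30-36 hours at 37C before ONE-Glo luminescence.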
Hits are given with their value; n = inactive; u = inconclusive; x = no result shown; [ ] = another dose, or the depositor's remark. Calls follow the shape of the dose curve; as a rule, active = well fitted curve in the direction sought with a large enough effect; inconclusive = small, poorly fitted or top-dose-only effect, or another doubt; inactive = no such curve, though single readings can be large; an effect the other way counts as inactive or inconclusive.

SMILES	NPC1 promoter act	FLuc counter	ELG1 genotoxic	Rab9 prom act	SMN2 splice enh
O=C(CC1N=C2c3ccccc3N=C(SCc3ccc(F)cc3)N2C1=O)NCc1ccco1 (configuration not stated)	n	n	n	n	u
CCOC(=O)c1c(NC(=O)COC(=O)c2nc(Cl)ccc2Cl)sc2c1CCC2	n	n	u	n	n
C/C(N)=C(/C#N)C(=O)CSc1ccccc1F	u	u	u	3.55µM	u
O=C1C2C3C=CC(CC3)C2C(=O)N1/N=C/c1ccc(O)cc1 (configuration not stated)	u	15µM	u	n	n
CCC(C)Sc1nnc(NS(=O)(=O)Cc2ccccc2)s1 (configuration not stated)	n	n	n	n	x
CCCCn1cnc2sc(-c3ccccc3)cc2c1=O	1.4µM	5.4µM	u	1.6µM	n
Cc1cc(/C=C(/C#N)c2cccc(F)c2)c(C)n1-c1cccnc1	u	8.5µM	5.2µM	u	11µM
CCCn1c(CCCNC(=O)c2ccccc2OC)nc2ccccc21	x	n	x	x	n
O=C(NC(=S)Nc1ccc2oc(=O)ccc2c1)c1ccccc1F	n	n	n	n	x
Oc1[nH]c2ccccc2c1N=Nc1ccccc1F	u	u	u	u	22.4µM
CCOC(=O)c1ccc(NC(=O)c2c(NCc3ccc(OC)c(OC)c3OC)sc3c2CCC(C)C3)cc1 (configuration not stated)	x	n	x	x	x
Cc1ccc(NC(=S)NNC(=O)c2ccco2)cc1	n	u	n	u	11µM
COc1ccc(/C=N/Nc2cc(C)nc3ccccc23)cc1	n	u	u	n	x
O=C(/C=C/c1ccc(Cl)cc1)N1CCOCC1	u	26.9µM	n	u	x
CCOc1ccc(NC(=O)Nc2nc3ccc(S(C)(=O)=O)cc3s2)cc1	n	n	n	n	x
Cn1cccc1CC(=O)N/N=C/c1cccc2ccccc12	n	n	n	n	n
CN(CC(=O)NCc1ccco1)CC(=O)Nc1cc(S(C)(=O)=O)ccc1Cl	n	n	n	n	x
CC(C)(CNC(=O)c1ccc(-c2cccc(C(F)(F)F)c2)o1)N1CCOCC1	n	n	n	n	x
CCN(CCn1cccn1)C(=O)CCc1nnc(CCCc2ccccc2)o1	u	15.1µM	16.4µM	2.82µM	11.2µM
c1cc2c(cc1Nc1nc(-c3ccc4c(c3)OCO4)cs1)OCCO2	3.2µM	4.3µM	u	2.8µM	4µM
C[C@@H]1CN([C@H](C)CO)C(=O)Cc2cc(NC(=O)Cn3cnnn3)ccc2O[C@@H]1CN(C)Cc1ccc(Cl)c(Cl)c1	x	x	n	x	x
O=C(O)CCc1ccc(-c2ccc(Cl)cc2)o1	n	15µM	u	n	n
Clc1ccc(OCCCn2ccnc2)c(Br)c1	n	19µM	n	n	n
COCc1nc(-c2ccc(-c3ccccc3)nc2OC)no1	u	u	n	4µM	22µM
CC(=O)c1sc2nsc(SCCN3CCOCC3)c2c1N	n	n	n	n	x
SMILES	NPC1 promoter act	FLuc counter	ELG1 genotoxic	Rab9 prom act	SMN2 splice enh
COc1ccc(-c2nsc3c(N4CCCCC4)ncnc23)cc1	u	0.085µM	u	u	n
O=C(c1cc(COc2ccc(F)cc2Cl)on1)N1CC[C@@H]2CCCC[C@H]2C1	n	n	n	n	x
COc1cc(-c2nc3cnccn3c2Nc2ccc(C)cc2)ccc1O	n	n	13µM	n	18µM
CC1CCN(C(=O)Cn2nnc(-c3ccc(C(C)C)cc3)n2)CC1	n	17µM	n	n	x
Cc1ccc(C(=O)NCC(=O)OCc2c(F)cccc2Cl)cc1	n	12µM	n	n	x
O=C(Cc1cccc2ccccc12)Nc1cc(Cl)ccc1C(=O)O	n	n	n	n	x
O=c1oc2c(O)cccc2cc1-c1nc2ccccc2[nH]1	0.56µM	0.67µM	u	0.79µM	x
Cc1cc(C(F)(F)F)c2c(N)c(C(=O)Nc3cc(C)on3)sc2n1	u	u	u	3.5µM	n
Cc1nc(/N=C(\N)Nc2ccccc2)nc2ccccc12	u	12µM	n	n	n
O=C(Nc1nnc(-c2ccc3c(c2)OCCO3)o1)C1CCCCC1	3.55µM	u	u	2.51µM	u
CCOC(=O)c1ccc(N/C=C/C(=O)c2ccccc2)cc1	n	6.01µM	n	u	x
